This passage reports residual activity results from ChEMBL document CHEMBL2218924, “A broad activity screen in support of a chemogenomic map for kinase signalling research and drug discovery” (Biochem J, 2013).

In test [1] the target is Insulin receptor (Homo sapiens) (UniProt P06213). Particulars: at 10 µM.
Test [2] has the same target. The conditions noted are these: at 1 µM.
Test [3] shares this target. Particulars: at 10 µM. The source holds these as a separate data set.
Test [4] has as its target Interleukin-1 receptor-associated kinase 1 (Homo sapiens) (UniProt P51617). Particulars: at 1 µM.
The target is the same in test [5]. The conditions noted are these: at 10 µM.
In test [6] the target is T1, Interleukin-1 receptor-associated kinase 4 (Homo sapiens) (UniProt Q9NWZ3).
T1 sequence (whole entry): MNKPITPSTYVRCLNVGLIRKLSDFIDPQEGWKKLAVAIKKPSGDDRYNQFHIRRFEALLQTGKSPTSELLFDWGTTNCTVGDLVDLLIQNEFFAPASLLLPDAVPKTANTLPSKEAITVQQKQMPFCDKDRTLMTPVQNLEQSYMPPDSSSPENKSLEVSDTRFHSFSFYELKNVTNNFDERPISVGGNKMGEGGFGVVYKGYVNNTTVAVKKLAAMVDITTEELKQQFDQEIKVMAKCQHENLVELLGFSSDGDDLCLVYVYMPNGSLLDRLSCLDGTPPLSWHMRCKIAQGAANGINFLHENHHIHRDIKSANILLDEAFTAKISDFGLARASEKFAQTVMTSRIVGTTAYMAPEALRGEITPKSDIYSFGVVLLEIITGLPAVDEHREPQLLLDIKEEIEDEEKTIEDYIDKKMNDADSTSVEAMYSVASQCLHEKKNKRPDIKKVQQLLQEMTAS
The conditions noted are these: at 1 µM.

In test [7] the target is T1, Interleukin-1 receptor-associated kinase 4 (Homo sapiens). The conditions noted are these: at 10 µM.
Test [8] deals with Insulin receptor-related protein (Homo sapiens) (UniProt P14616). Particulars: at 1 µM.
Test [9] has the same target. Particulars: at 10 µM.
In test [10] the target is T2, Tyrosine-protein kinase ITK/TSK (Homo sapiens) (UniProt Q08881).
T2 sequence (whole entry): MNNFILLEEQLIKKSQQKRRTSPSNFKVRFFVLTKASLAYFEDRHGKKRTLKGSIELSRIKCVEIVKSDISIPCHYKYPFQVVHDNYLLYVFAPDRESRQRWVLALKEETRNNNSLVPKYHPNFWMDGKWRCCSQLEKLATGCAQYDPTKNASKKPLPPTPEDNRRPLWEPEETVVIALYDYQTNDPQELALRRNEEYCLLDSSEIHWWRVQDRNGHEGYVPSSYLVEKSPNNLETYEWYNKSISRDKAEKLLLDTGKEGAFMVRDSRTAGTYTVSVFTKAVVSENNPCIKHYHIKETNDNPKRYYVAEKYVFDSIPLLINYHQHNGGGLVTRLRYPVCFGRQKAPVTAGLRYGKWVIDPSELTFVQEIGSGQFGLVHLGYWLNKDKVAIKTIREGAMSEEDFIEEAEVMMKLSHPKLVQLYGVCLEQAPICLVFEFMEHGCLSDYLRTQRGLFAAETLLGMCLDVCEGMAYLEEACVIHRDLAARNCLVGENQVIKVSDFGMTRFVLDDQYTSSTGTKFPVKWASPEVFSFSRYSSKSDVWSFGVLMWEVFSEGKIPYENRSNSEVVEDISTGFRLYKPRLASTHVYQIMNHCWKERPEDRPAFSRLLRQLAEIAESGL
The conditions noted are these: at 1 µM.

The target in test [11] is T2, Tyrosine-protein kinase ITK/TSK (Homo sapiens). Particulars: at 10 µM.
The target in test [12] is Tyrosine-protein kinase JAK2 (Homo sapiens) (UniProt O60674). The conditions noted are these: at 1 µM.
The target is the same in test [13]. Particulars: at 10 µM.
In test [14] the target is T3, Tyrosine-protein kinase JAK3 (Homo sapiens) (UniProt P52333).
T3 sequence (whole entry): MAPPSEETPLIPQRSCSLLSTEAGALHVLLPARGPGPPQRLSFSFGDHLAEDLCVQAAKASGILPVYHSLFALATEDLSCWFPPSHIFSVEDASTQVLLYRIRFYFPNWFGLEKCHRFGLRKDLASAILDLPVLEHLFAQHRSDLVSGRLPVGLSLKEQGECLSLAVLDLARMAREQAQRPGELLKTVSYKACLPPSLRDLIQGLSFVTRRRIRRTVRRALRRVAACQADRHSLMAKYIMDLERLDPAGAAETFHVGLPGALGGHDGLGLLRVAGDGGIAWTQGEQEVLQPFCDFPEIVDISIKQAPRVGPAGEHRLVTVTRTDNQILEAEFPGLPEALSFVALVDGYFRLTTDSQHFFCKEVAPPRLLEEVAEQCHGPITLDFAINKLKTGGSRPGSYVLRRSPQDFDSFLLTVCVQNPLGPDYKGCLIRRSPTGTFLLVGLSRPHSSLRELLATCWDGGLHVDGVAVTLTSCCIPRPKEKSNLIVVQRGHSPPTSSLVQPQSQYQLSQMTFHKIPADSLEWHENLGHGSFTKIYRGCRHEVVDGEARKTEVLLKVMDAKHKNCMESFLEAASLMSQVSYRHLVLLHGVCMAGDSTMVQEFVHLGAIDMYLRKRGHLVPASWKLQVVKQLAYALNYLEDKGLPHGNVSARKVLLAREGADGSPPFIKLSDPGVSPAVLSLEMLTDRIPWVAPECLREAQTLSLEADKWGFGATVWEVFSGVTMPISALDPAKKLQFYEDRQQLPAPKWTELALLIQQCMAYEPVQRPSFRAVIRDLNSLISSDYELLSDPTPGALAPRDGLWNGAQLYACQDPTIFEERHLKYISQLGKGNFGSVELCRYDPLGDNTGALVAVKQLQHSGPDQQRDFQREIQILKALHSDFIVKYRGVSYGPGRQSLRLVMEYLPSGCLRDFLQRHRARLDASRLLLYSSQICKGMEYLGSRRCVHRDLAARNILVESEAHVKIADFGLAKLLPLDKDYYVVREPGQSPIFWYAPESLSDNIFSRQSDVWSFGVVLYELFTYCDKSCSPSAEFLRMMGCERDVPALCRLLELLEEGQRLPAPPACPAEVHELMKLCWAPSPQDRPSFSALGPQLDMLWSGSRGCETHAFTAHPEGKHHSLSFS
The conditions noted are these: at 1 µM.

For test [15], the target named is T3, Tyrosine-protein kinase JAK3 (Homo sapiens). Particulars: at 10 µM.
The target of test [16] is Mitogen-activated protein kinase 8 (Homo sapiens) (UniProt P45983). The conditions noted are these: at 1 µM.
Test [17] has the same target. Particulars: at 10 µM.
The target of test [18] is Mitogen-activated protein kinase 9 (Homo sapiens) (UniProt P45984). The conditions noted are these: at 1 µM.
For test [19] the target is unchanged. Particulars: at 10 µM.
The target in test [20] is Mitogen-activated protein kinase 10 (Homo sapiens) (UniProt P53779). The conditions noted are these: at 1 µM.
Mitogen-activated protein kinase 10 (Homo sapiens), sequence (P53779 whole entry): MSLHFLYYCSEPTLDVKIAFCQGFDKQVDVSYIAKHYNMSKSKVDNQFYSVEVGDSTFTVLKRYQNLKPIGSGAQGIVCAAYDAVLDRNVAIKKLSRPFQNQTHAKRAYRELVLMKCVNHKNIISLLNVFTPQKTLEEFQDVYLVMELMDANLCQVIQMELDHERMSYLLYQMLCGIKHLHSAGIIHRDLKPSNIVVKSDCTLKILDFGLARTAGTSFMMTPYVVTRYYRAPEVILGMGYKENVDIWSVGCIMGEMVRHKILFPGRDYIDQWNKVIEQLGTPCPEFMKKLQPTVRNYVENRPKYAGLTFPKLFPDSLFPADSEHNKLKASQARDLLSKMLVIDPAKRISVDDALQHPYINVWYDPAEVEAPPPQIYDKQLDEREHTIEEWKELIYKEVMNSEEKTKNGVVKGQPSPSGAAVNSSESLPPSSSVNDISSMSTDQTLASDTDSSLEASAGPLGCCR

Mitogen-activated protein kinase 8 (Homo sapiens), sequence (P45983 whole entry): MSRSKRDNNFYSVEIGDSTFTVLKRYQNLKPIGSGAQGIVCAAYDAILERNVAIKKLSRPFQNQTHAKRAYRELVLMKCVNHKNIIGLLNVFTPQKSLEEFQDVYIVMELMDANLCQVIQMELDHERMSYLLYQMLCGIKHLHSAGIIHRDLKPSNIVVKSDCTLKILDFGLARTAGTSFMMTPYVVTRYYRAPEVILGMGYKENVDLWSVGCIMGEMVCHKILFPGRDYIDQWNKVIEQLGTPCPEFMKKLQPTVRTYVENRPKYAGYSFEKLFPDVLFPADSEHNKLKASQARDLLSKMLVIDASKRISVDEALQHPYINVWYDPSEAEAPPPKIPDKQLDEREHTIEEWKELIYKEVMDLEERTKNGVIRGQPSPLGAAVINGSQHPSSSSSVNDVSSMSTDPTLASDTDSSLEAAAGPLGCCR
Insulin receptor (Homo sapiens), sequence (P06213 28-758 limits assumed): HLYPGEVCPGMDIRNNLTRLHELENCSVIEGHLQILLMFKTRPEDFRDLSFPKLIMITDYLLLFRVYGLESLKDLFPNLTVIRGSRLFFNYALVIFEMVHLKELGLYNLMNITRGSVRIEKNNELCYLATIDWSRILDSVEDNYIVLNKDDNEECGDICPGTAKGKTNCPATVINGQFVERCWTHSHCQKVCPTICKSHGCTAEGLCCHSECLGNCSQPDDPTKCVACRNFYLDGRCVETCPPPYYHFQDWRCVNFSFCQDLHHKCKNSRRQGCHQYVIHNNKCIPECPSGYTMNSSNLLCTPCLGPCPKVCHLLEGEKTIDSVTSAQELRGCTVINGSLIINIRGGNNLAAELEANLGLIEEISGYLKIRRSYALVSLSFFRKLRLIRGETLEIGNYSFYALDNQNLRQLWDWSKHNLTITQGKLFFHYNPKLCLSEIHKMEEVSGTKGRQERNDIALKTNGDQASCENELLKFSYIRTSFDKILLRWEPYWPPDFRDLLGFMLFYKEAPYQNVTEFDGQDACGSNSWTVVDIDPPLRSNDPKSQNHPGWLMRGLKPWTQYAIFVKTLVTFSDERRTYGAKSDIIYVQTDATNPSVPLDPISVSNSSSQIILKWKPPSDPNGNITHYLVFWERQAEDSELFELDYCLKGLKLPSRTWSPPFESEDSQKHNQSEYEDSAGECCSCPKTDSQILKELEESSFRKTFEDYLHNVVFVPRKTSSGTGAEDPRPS
Insulin receptor (Homo sapiens), sequence (P06213 763-1382 limits assumed): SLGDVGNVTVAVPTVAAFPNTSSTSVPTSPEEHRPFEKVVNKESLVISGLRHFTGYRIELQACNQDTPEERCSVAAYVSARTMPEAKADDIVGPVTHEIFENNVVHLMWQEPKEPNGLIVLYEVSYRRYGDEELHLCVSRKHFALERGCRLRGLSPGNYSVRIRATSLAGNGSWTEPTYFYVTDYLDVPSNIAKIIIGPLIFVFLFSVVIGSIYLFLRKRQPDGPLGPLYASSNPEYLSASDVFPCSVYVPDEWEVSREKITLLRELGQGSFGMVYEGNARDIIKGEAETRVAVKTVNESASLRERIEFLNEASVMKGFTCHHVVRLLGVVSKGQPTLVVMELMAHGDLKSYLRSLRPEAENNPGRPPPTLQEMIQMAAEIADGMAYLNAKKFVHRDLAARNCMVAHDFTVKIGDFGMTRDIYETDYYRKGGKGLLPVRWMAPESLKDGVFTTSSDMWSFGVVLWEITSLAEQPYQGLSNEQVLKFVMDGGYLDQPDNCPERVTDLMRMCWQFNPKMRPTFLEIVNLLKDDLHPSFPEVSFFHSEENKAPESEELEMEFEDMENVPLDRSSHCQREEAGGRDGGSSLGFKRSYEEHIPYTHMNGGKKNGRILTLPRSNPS
Tyrosine-protein kinase JAK2 (Homo sapiens), sequence (O60674 whole entry): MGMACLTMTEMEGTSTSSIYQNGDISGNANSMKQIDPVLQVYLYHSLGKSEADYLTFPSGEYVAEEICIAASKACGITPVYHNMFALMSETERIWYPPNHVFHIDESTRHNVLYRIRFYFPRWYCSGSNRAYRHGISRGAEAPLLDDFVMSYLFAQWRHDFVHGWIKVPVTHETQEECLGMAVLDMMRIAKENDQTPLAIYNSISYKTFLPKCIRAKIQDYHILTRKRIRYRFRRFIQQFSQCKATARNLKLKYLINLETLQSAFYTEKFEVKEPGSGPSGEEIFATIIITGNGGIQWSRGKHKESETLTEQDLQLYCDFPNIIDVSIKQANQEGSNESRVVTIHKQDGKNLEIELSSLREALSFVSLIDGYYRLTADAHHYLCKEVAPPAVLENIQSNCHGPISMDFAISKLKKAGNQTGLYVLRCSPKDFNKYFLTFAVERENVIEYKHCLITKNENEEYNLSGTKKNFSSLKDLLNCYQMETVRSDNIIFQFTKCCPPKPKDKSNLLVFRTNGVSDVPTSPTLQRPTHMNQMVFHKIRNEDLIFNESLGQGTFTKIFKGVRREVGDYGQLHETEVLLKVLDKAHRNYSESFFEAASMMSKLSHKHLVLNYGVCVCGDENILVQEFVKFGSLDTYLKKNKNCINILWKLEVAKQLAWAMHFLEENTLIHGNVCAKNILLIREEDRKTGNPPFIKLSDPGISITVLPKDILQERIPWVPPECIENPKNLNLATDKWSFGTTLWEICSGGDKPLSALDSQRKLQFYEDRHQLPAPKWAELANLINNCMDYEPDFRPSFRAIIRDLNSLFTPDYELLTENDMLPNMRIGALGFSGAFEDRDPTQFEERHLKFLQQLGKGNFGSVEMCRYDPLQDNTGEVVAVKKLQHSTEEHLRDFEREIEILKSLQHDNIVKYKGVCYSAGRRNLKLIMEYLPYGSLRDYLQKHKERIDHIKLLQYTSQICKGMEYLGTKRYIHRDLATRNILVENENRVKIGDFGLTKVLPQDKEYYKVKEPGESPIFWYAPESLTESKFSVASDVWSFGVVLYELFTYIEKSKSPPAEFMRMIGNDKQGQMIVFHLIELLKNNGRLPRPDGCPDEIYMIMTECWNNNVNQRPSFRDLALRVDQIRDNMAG
Insulin receptor-related protein (Homo sapiens), sequence (P14616 27-742 limits assumed): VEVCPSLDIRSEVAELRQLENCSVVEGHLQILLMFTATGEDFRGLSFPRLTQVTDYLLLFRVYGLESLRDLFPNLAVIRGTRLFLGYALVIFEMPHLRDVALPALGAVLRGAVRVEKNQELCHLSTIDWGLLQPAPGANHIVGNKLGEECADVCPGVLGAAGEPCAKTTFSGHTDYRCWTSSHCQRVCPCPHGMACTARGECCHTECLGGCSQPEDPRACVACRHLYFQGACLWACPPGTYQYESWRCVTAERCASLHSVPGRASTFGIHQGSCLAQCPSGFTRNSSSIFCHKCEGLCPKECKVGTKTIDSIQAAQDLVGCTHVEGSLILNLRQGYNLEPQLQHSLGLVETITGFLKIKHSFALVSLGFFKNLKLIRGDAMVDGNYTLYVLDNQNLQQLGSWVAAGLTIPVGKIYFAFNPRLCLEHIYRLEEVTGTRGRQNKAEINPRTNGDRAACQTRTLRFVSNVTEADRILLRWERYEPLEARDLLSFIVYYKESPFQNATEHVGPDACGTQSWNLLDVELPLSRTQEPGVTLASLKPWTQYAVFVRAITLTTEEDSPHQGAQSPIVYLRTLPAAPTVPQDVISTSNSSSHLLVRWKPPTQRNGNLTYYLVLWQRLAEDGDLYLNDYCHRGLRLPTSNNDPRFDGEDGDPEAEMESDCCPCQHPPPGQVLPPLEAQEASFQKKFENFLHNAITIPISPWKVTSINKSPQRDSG
Insulin receptor-related protein (Homo sapiens), sequence (P14616 747-1297 limits assumed): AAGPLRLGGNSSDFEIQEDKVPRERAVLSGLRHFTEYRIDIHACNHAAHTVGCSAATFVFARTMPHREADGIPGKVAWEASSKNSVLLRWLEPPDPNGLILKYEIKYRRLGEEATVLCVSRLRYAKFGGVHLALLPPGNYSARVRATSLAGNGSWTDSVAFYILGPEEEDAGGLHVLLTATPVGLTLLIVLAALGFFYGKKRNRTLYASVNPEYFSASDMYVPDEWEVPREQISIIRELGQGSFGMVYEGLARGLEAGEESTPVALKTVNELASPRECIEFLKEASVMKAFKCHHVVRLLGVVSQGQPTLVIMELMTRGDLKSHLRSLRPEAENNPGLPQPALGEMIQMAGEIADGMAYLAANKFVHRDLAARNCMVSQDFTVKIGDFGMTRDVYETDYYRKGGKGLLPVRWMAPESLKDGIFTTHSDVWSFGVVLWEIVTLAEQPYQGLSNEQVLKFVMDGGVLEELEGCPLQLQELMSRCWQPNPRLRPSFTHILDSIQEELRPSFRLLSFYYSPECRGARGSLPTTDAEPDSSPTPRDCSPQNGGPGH

In the case of `CN(C)c1ccc(/C=C2\C(=O)Nc3ccccc32)cc1`, the residual activity worked out at 65% in test [1]; 93% in [2]; 71% in test [3]; 118% in test [4]; 91% in [5]; 92% in test [6]. The residual activity in [7] stood at 46%; in test [8] it was 111%; in [9], 23%; in test [10], 98%; in test [11], 65%; in test [12] it was 115%. Besides, the residual activity in [13] was 83%; in [14] it was 86%; in [15], 32%; in [16] it was 106%; in [17] it was 93%; in test [18], 102%. The residual activity is 98% in [19] and 110% in [20].
As for `C[C@@H](N)[C@H]1CC[C@H](C(=O)Nc2ccncc2)CC1`, the residual activity in [1] turned out to be 109%; in test [2] it was 104%; in [3] it was 97%; in test [4] it was 100%; in test [5], 98%; in test [6], 101%. In addition, the residual activity came to 95% in [7]; 103% in [8]; 101% in test [9]; 106% in [10]; 104% in test [11]; 95% in test [12]. The residual activity in [13] was 100%; in test [14], 107%; in [15], 122%; in [16], 98%; in test [17] it was 110%; in [18], 111%. Also, the residual activity in [19] is 105%; in test [20] it was 83%.
Turning to `CCOc1cc2ncnc(Nc3cccc(Br)c3)c2cc1OCC`, the residual activity in test [1] was 144%; in [2] it was 100%; in test [3] it was 92%; in [4], 79%; in test [5], 28%; in test [6], 49%. Besides, the residual activity was determined as 18% in test [7]; 126% in test [8]; 85% in [9]; 94% in test [10]; 85% in test [11]; 118% in [12]. Besides, the residual activity in test [13] stood at 88%; in test [14], 105%; in [15], 87%; in test [16], 99%; in test [17], 77%; in test [18] it was 105%. Further, the results for the residual activity in test [19] and in [20] were 96% and 43%, respectively.
On to `CC(=O)c1ccc(N2CCOCC2)cc1O`, for which the residual activity worked out at 81% in test [1]; 104% in [2]; 97% in test [3]; 105% in test [4]; 95% in [5]; 95% in test [6]. In addition, the residual activity turned out to be 98% in [7]; 97% in test [10]; 97% in test [11]; 102% in [12]; 96% in test [13]; 102% in test [14]. Moreover, the residual activity in test [15] stood at 105%; in test [16] it was 104%; in test [17], 80%; in test [18], 101%; in test [19], 103%; in test [20], 88%.
Consider `N#CCCc1ccc2c(c1)-c1[nH]c3ccc([N+](=O)[O-])cc3c1CC(=O)N2`, for which the residual activity was determined as 76% in test [3]; 45% in [4]; 20% in test [5]; 62% in [6]; 28% in test [7]; 100% in test [8]. The residual activity in test [9] is 81%; in test [10] it was 81%; in test [11], 52%; in test [15], 66%; in test [20] it was 67%.
For `CCC(=O)Nc1ccc2ncnc(Nc3cccc(Br)c3)c2c1`, the residual activity was 79% in test [1]; 102% in test [2]; 100% in test [3]; 89% in test [4]; 83% in test [5]; 96% in test [6]. The residual activity stood at 91% in test [7]; 111% in test [8]; 79% in test [9]; 106% in test [10]; 102% in test [11]; 89% in test [12]. Also, the residual activity in test [13] was 107%; in test [14] it was 99%; in test [15] it was 100%; in test [16], 94%; in test [17], 76%; in test [18], 105%. The results for the residual activity in test [19] and in [20] were 89% and 72%, respectively.
Take `COc1cc2ncnc(Nc3ccc(NC(=O)c4ccccc4)cc3)c2cc1OC`: the residual activity in [1] is 92%; in [2], 105%; in test [4], 100%; in test [5] it was 99%; in test [7] it was 97%; in test [9], 79%. Moreover, the residual activity amounted to 99% in test [11], 102% in [14], 109% in test [18] and 108% in test [19].
Take `O=C1Nc2cc(Br)ccc2/C1=C1/Nc2ccccc2/C1=N\O`: the residual activity in test [1] was 82%; in [2] it was 98%; in test [3], 83%; in test [4], 93%; in [5] it was 90%; in test [6], 35%. For the same compound, the residual activity in test [7] was determined as 34%; in test [8], 78%; in test [9] it was 85%; in test [10] it was 22%; in test [11] it was 9%; in [12], 68%. The residual activity in test [13] is 58%; in [14] it was 20%; in test [15] it was 21%; in test [16] it was 93%; in test [17], 85%; in test [18] it was 79%. Besides, the residual activity in test [19] was 89%; in [20] it was 38%.
